# Several values for one entry are separate records, joined by “and”; a condition that tells them apart may be missing. Equal entries are not always repeated. Results filed as inconclusive are left out. Activity calls are given as the source filed them. Unless noted, calls come from the whole dose curve; as a rule, active = well fitted curve in either direction with a large enough effect (not every such curve was filed as active); inconclusive = small, poorly fitted or top-dose-only effect, or another doubt; inactive = flat fitted curve, though single readings scatter.
# Legend:
# [1] = AP1 Signaling Pathway (AID 357); conditions: ME-180 AP-1-bla reporter, EGF-induced, beta-lactamase ratio, 5 h;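 note: ME-180 reporter cells stimulated with EGF at its EC50 level; % is set by controls: 0 for no effect and ±100 for the full control effect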
# How it was run: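 Beta-lactamase reporter under AP-1 response element, ME-180 background. Stimulus: EC50 EGF. Compound exposure 5 h, 37 °C. Detection: CCF4, 2.5 h RT, 460/530 nm. Values: AC50 from titration.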
# [2] = target: Cytochrome P450 1A2 (Homo sapiens) (UniProt P05177); assay: p450-cyp1a2 (AID 410; calls by dose curve; note: potency is the fitted concentration of half-maximal effect;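 for activity change, negative = inhibition: -100% = full effect of reference inhibitor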)
# Chain of Cytochrome P450 1A2 (Homo sapiens) (P05177 whole entry, looked up): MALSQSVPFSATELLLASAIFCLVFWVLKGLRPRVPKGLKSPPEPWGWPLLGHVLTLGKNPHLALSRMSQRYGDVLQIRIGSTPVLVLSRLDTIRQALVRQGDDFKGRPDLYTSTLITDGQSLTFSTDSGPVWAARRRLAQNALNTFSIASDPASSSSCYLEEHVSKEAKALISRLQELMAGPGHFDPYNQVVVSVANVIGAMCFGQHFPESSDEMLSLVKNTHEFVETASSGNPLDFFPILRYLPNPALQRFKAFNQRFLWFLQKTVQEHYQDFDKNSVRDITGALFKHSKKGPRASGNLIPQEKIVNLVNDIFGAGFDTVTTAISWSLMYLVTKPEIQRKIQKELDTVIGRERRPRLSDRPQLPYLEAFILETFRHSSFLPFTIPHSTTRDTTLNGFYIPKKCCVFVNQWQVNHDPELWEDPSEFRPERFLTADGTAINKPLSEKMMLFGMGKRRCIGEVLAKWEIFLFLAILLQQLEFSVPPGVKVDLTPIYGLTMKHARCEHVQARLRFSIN
# How it was run: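 20nM CYP1A2, 100uM Luciferin-ME (=Km), 100mM KPO4; cpd 10 min RT; +NADPH regen, 60 min RT; stop/detect 20 min; luminescence. Normalized to furafylline 57 uM = full inhibition.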
# [3] = NFAT Signaling Pathway (AID 444); conditions: Jurkat NFAT-bla M1, carbachol, beta-lactamase ratio, 5 h;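 note: carbachol stimulus at about its EC50 of 1 µM final; % is set by controls: 0 for no effect and ±100 for the full control effect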
# How it was run: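 Read-out: CCF4 FRET ratio (460 nm/530 nm) after 1 h RT dye loading, used for %activity and AC50 from titration series. Cells: Jurkat NFAT-β-lactamase/M1 line, treated with compound plus 1 uM carbachol for 5 h, 37 °C.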
# [4] = Stat Signaling Pathway (AID 446); conditions: ME-180 (cervical carcinoma) SIE beta-lactamase reporter, IL-6 stimulated, 5 h;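 note: ME-180 cervical cancer cells given 40 pM IL-6 alongside compound; SIE-controlled beta-lactamase reporter measured as 460/530 nm FRET emission ratio; % is set by controls: 0 for no effect and ±100 for the full control effect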
# How it was run: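 FRET read-out (405 nm excitation, 460/530 nm emission) of a beta-lactamase reporter under a STAT-inducible element in ME-180 cervical carcinoma cells. Cells with compound receive 40 pM IL-6 for 5 h. Values are normalised to AC90 stimulation and AC90 JAK-inhibitor controls.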
# [5] = target: Glucocorticoid receptor (Homo sapiens) (UniProt P04150); assay: GR-GFP Redistribution (AID 450;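 active = compounds whose dose series gives a full or clear partial fitted curve of increased nuclear translocation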; note: potency is the fitted concentration of half-maximal effect); conditions: U2OS GR-GFP nuclear translocation, laser cytometry, 2 h
# Chain of Glucocorticoid receptor (Homo sapiens) (P04150 whole entry, looked up, the tested form may be a part): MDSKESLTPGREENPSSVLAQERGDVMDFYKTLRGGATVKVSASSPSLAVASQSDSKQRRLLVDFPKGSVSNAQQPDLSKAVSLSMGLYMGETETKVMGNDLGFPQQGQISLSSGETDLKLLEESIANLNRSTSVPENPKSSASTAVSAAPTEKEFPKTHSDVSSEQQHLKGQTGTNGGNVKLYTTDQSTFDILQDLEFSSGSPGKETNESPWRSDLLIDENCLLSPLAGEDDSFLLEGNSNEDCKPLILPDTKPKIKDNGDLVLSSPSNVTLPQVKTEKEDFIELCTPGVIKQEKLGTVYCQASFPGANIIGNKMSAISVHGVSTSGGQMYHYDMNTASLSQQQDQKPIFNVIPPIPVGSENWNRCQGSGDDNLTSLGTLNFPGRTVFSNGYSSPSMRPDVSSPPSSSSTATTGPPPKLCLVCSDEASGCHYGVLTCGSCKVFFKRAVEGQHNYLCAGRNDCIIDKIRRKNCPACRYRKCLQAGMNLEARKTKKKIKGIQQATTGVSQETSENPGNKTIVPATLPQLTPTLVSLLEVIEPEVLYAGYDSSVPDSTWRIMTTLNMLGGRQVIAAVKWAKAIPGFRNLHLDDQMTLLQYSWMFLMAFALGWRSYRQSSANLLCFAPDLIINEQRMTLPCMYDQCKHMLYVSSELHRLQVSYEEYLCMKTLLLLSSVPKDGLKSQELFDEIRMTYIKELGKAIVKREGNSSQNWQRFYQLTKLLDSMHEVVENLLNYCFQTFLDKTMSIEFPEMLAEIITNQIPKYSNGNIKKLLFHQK
# [6] = target: Glucocorticoid receptor (Homo sapiens) (UniProt P04150); assay: GR-EFC Redistribution (AID 451; calls by dose curve; note: potency is the fitted concentration of half-maximal effect); conditions: CHO-K1 GR-EFC translocation, beta-gal luminescence, 2 h
# How it was run: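 Translocation of GR-ED fusion to nuclear EA restores b-gal, read by luminescence after 1 h room-temperature detection. Engineered CHO-K1 biosensor cells, 1,000/well, exposed 2 h at 37 C to titrations up to 46 uM final.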
# [7] = target: Mitogen-activated protein kinase 10 (Mus musculus) (UniProt Q61831); assay: JNK3 AlphaScreen Assay (AID 530);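 note: kinase came from lysate of stimulated human HepG2 cells; signal reports phosphorylation of biotinylated GST-cJun 1-79 at Ser73 with 10 µM ATP; % is set by controls: 0 for no effect and ±100 for the full control effect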
# How it was run: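 Kinase buffer: 20 mM Tris-HCl pH 7.6, 10 mM MgCl2, 1 mM DTT, 0.1 mM Na3VO4, 0.01% Tween-20; ATP 10 uM. Substrate biotin-GST-cJun(1-79), enzyme from activated HepG2 lysates. Detection by Ser73 phospho-antibody AlphaScreen.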
# [8] = target: 3',5'-cyclic-AMP phosphodiesterase 4B (Homo sapiens) (UniProt Q07343); assay: qHTS Assay for Inhibitors of PDE-IV (AID 607; active = well fitted activation curve with a large enough effect in the main read-out, with a control signal flat, not every such curve was filed as active; note: % of control where 0% means no effect)
# Chain of 3',5'-cyclic-AMP phosphodiesterase 4B (Homo sapiens) (Q07343 whole entry, looked up): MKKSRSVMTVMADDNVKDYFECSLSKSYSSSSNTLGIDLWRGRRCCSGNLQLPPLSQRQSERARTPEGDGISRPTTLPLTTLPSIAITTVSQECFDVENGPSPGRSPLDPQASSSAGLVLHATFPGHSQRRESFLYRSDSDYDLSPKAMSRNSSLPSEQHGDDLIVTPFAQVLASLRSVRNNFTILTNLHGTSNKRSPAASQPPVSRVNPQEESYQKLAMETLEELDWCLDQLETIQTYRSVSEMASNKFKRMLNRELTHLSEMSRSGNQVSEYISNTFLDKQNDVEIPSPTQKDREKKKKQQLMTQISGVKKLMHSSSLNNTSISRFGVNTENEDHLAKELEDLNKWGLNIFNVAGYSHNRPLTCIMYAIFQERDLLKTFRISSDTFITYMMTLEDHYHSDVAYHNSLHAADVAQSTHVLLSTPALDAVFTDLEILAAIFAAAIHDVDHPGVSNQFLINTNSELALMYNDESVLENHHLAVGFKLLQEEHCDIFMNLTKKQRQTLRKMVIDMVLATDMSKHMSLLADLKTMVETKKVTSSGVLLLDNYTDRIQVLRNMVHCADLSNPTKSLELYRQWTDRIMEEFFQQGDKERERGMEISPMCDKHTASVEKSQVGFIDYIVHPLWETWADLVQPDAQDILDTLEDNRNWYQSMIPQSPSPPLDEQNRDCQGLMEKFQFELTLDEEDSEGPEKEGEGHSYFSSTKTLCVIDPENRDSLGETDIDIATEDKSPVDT
# How it was run: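 Cell-based read-out of cAMP via a modified cyclic nucleotide-gated channel and membrane potential dye (535/590 nm) in HEK293 cells expressing PDE4 endogenously. Compounds tested up to 22.9 uM final; 100 uM RO 20-1724 reference.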
# [9] = qHTS Assay for Lipid Storage Modulators (AID 1519; calls by dose curve); conditions: Drosophila S3 cells, BODIPY lipid droplet/cell ratio, laser cytometry, cells loaded with oleic acid; for activity change, negative = inhibition: at 25.7 µM (top of the series)
# How it was run: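 Cells seeded at 5,000 per well were treated with compounds over a concentration series and loaded with oleic acid (400 uM, as added). Lipid droplet fluorescence (488 nm excitation, 500-530 nm channel) was read by laser-scanning cytometry and normalized to 20 uM Triacsin C.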
# [10] = target: ATP-dependent 6-phosphofructokinase (Trypanosoma brucei brucei) (UniProt O15648); assay: qHTS Assay to Find Inhibitors of T. brucei phosphofructokinase: hit validation (AID 492961; active = well fitted curve in the direction sought with a large enough effect; an effect the other way counts as inactive or inconclusive)
# Chain of ATP-dependent 6-phosphofructokinase (Trypanosoma brucei brucei) (O15648 whole entry, looked up): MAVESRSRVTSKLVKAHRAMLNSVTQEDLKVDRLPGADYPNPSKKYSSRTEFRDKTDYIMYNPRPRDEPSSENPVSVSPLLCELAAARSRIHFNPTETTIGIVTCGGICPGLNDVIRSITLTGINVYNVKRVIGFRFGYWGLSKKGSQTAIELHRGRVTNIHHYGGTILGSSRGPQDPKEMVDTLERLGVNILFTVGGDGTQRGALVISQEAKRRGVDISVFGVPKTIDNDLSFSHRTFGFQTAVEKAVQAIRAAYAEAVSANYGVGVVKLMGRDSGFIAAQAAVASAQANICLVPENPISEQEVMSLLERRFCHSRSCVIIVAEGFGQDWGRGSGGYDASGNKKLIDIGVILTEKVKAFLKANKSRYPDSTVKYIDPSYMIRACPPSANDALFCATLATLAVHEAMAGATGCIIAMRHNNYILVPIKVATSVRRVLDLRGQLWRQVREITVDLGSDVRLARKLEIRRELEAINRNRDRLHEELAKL
# How it was run: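 Measures ADP output of PFK (1.25 nM) at 0.1 mM ATP, 0.5 mM F6P, pH 8.0 TEA buffer with 5 mM MgCl2. No-enzyme wells define full inhibition; uninhibited enzyme wells define zero.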
# [11] = target: Ubiquitin carboxyl-terminal hydrolase 1 (Homo sapiens) (UniProt O94782); assay: Inhibitors of USP1/UAF1: Pilot qHTS (AID 504865; active = well fitted curve in the direction sought with a large enough effect; an effect the other way counts as inactive or inconclusive;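 note: rhodamine fluorescence freed from ubiquitin-rhodamine substrate followed over time; top concentration of the series differs between compounds; % is set by controls: 0 for no effect and ±100 for the full control effect; nearly all actives have a fitted effect of over 35% in size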)
# Chain of Ubiquitin carboxyl-terminal hydrolase 1 (Homo sapiens) (O94782 whole entry, looked up): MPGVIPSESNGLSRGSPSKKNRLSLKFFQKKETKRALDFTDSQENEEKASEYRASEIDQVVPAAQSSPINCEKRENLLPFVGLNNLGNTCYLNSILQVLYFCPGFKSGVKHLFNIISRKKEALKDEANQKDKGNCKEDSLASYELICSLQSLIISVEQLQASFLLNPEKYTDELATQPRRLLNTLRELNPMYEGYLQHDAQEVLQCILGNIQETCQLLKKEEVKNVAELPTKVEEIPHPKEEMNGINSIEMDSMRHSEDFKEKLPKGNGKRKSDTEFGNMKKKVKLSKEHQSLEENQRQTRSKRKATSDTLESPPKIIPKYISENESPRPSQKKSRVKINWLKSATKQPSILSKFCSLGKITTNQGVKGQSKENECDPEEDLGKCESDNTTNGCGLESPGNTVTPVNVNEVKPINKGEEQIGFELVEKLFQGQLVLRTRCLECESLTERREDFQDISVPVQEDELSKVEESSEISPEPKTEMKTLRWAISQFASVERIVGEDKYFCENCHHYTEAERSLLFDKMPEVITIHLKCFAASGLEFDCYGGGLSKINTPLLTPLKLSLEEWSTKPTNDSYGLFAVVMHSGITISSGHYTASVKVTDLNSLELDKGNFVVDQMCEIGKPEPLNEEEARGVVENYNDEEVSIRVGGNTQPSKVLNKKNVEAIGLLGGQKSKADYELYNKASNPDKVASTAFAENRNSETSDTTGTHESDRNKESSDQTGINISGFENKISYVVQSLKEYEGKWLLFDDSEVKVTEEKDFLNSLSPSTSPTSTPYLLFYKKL
# How it was run: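 USP1/UAF1 complex at 1 nM preincubated 15 min at room temperature with compound, then Ub-Rho substrate added at 150 nM final. Fluorescence (480/540 nm) read kinetically in 50 mM HEPES pH 7.8, 0.5 mM EDTA, 1 mM TCEP, 0.1 mg/ml BSA, 0.01% Tween-20.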
# [12] = target: Luciferin 4-monooxygenase (Photinus pyralis) (UniProt P08659); assay: Biochemical firefly luciferase enzyme assay for NPC (AID 624030; active = well fitted curve in the direction sought with a large enough effect; an effect the other way counts as inactive or inconclusive;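 note: purified P. pyralis luciferase at 10 nM with luciferin and ATP substrate; 0% = DMSO and -100% = full luciferase inhibition by PTC124 control; nearly all actives have a fitted effect of over 70% in size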)
# Chain of Luciferin 4-monooxygenase (Photinus pyralis) (P08659 whole entry, looked up): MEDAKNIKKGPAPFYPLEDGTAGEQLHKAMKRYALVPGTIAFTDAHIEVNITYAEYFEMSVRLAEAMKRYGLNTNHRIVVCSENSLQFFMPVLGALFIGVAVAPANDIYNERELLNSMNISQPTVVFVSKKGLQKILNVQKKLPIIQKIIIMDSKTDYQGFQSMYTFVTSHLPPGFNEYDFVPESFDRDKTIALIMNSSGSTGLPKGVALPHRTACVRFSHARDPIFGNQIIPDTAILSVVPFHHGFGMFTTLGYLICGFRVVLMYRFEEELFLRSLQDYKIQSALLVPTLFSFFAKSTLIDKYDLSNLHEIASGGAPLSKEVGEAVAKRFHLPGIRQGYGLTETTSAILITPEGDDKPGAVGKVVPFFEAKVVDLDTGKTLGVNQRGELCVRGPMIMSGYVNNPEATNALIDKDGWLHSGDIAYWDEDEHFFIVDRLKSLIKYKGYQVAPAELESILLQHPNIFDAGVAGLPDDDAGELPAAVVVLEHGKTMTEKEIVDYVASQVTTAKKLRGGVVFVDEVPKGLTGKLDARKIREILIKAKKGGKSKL
# How it was run: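 Direct inhibition of firefly luciferase enzyme (10 nM final, 50 mM Tris Acetate) assessed by luminescence within 5 minutes. Percent activity scaled between DMSO and PTC124 positive control, with concentration-effect curves classified by fit quality and response.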
# [13] = qHTS profiling for inhibitors of Plasmodium falciparum proliferation (AID 504749; active = well fitted curve in the direction sought with a large enough effect; an effect the other way counts as inactive or inconclusive;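 note: 0% = DMSO vehicle and full inhibition = artemisinin control; nearly all actives have a fitted effect of over 60% in size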); conditions: P. falciparum in erythrocytes, SYBR Green DNA, 72 h
# How it was run: (§1)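 In a 72 h erythrocytic culture (37 C, humidified, 5% CO2) at 2.5% hematocrit and 0.3% starting parasitemia, compounds were tested; SYBR Green I in detergent lysis buffer stained parasite DNA overnight.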
# AS120 = assay: as above; conditions: P. falciparum in erythrocytes, SYBR Green DNA, 72 h; series mostly up to 28.7 µM
# How it was run: as §1
# CP238 = assay: as above; conditions: P. falciparum in erythrocytes, SYBR Green DNA, 72 h; series mostly up to 12.8 µM
# How it was run: as §1
# CP265 = assay: as above; conditions: P. falciparum in erythrocytes, SYBR Green DNA, 72 h; series mostly up to 12.8 µM
# How it was run: as §1
# FAB9 = assay: as above; conditions: P. falciparum in erythrocytes, SYBR Green DNA, 72 h; series mostly up to 12.8 µM
# How it was run: as §1
# [14] = target: Guanine nucleotide-binding protein G(i) subunit alpha-1 (Homo sapiens) (UniProt P63096); assay: qHTS Assay for Inhibitors of RGS12 GoLoco Motif Activity (Green Fluorophore) (AID 879; active = well fitted curve in the direction sought with a large enough effect; an effect the other way counts as inactive or inconclusive;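 note: 0% = labeled peptide with Gαi1 and full inhibition = labeled peptide alone without protein; negative values mean loss of peptide binding seen as reduced polarization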)
# Chain of Guanine nucleotide-binding protein G(i) subunit alpha-1 (Homo sapiens) (P63096 whole entry, looked up): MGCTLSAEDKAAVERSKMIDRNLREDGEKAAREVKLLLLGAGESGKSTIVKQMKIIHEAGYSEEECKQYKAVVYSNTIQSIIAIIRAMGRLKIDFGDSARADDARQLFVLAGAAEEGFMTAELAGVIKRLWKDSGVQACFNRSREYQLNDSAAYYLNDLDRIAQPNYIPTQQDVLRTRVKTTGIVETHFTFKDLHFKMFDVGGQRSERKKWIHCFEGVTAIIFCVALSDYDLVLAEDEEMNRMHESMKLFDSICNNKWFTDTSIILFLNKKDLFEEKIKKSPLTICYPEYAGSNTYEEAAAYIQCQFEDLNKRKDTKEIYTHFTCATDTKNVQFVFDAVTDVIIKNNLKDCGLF
# How it was run: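 A drop in FITC polarization marked displacement of the FITC-tagged RGS12 GoLoco peptide (10 nM) from Gαi1 (50 nM). Compounds were incubated 10 min at room temperature in Tris pH 7.5 buffer containing 150 mM NaCl, 0.1 mM GDP and 0.05% NP40; unlabeled peptide titration served as control.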
# [15] = target: Pyruvate kinase (Leishmania mexicana) (UniProt Q27686); assay: qHTS Validation Assay for Inhibitors of Leishmania Mexicana Pyruvate Kinase (AID 945; active = well fitted curve in the direction sought with a large enough effect; an effect the other way counts as inactive or inconclusive;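 note: 0% = DMSO only neutral control wells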)
# Chain of Pyruvate kinase (Leishmania mexicana) (Q27686 2-499 E452W): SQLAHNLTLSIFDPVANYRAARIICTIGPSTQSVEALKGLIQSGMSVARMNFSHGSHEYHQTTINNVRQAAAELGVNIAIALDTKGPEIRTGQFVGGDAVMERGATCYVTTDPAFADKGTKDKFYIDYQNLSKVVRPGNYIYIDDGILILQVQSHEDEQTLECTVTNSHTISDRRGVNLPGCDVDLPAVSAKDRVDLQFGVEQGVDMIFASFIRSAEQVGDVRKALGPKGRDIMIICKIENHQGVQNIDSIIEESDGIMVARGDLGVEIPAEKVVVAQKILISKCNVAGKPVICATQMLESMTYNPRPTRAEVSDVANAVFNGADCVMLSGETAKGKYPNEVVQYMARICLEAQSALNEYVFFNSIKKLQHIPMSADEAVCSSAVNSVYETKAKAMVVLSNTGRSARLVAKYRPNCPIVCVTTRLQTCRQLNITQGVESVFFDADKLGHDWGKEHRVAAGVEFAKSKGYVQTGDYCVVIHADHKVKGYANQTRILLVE
# How it was run: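 Read-out: luminescence from PKLight stop/detection reagent, data normalized to DMSO. Reaction: 0.2 nM E451W LmPYK, 0.5 mM PEP, 0.1 mM ADP, pH 7.2, 1 h room temperature.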
# [16] = target: Pyruvate kinase PKM (Homo sapiens) (UniProt P14618); assay: qHTS Assay for Activators of Human Muscle Pyruvate Kinase (AID 954; active = well fitted curve in the direction sought with a large enough effect, not every such curve was filed as active;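 note: 0% = uninhibited enzyme and -100% = no enzyme or full thiadiazolimine inhibition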)
# How it was run: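 ATP production by PKM2 detected via luciferase luminescence after 1 h room-temperature reaction (0.1 nM enzyme, PEP at Km 0.5 mM, ADP 0.1 mM, pH 7.2 imidazole buffer). Inhibition scaled to no-enzyme control; activation referenced to 0.3 nM enzyme wells.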
# [17] = at 7.69 µM (top of the series) unless noted
# [18] = measured here: cell count channel max response
# [19] = measured here: lipid channel max response
smiles,measurement,setting,value
CO[C@H]1C[C@@H](O[C@@H]2[C@H](C)[C@H](O[C@@H]3O[C@@H](C)C[C@@H](N(C)C)[C@@H]3O)[C@H](C)C[C@]3(CO3)C(=O)[C@H](C)[C@H](O)[C@H](C)[C@H](C)OC(=O)[C@@H]2C)O[C@@H](C)[C@H]1O,"activity change, negative = inhibition",[1]; [17],2.97% [at 17.2 µM] (inactive)
same,Potency,[2],inactive
same,"activity change, negative = inhibition",[3]; [17],8.23% [at 17.2 µM] (inactive)
same,"activity, negative = inhibition",[4]; [17],-6.44% [at 17.2 µM] (inactive)
same,Potency,[5],> 20.6 µM (inactive)
same,Potency,[6],> 20.6 µM (inactive)
same,Potency,[7],inactive
same,Potency,[8],inactive
same,"activity change, negative = inhibition",[9],1.28% (inactive)
same,max response,[9]; [18],9.47%
same,max response,[9]; [19],11.6%
same,outcome,[10],inactive
same,Potency,[11],inactive
same,outcome,[12],inactive
same,"activity, negative = inhibition","[13]; at 12.8 µM (top of the series), parasite line A",-15.5% (inactive)
same,"activity, negative = inhibition","[13]; at 12.8 µM (top of the series), parasite line B",-11.7% (inactive)
same,Potency,AS120,inactive
same,Potency,CP238,inactive
same,Potency,CP265,inactive
same,Potency,FAB9,inactive
CC[C@H](NC(C)C)[C@H](O)c1ccc(O)c(O)c1,"activity change, negative = inhibition",[1]; at 17.2 µM (top of the series),-20.6% (inactive)
same,"activity change, negative = inhibition",[1]; at 38 µM (top of the series),-15.3% (inactive)
same,Potency,[2],15.8 µM (active) and 12.6 µM (active)
same,"activity change, negative = inhibition",[3]; [17],-6.46% [at 17.2 µM] (inactive)
same,"activity, negative = inhibition",[4]; at 17.2 µM (top of the series),3.17% (inactive)
same,"activity, negative = inhibition",[4]; at 38 µM (top of the series),-26.1% (inactive)
same,Potency,[7],inactive
same,Potency,[8],inactive
same,Potency,[14],inactive
same,outcome,[15],inactive
same,outcome,[16],inactive
same,"activity change, negative = inhibition",[9],-0.896% (inactive)
same,max response,[9]; [18],-4.02%
same,max response,[9]; [19],-11.2%
same,outcome,[10],inactive
same,Potency,[11],inactive
same,outcome,[12],inactive
same,"activity, negative = inhibition","[13]; at 28.7 µM (top of the series), parasite line A",4.3% (inactive)
same,"activity, negative = inhibition","[13]; at 28.7 µM (top of the series), parasite line B",-2.19% (inactive)
same,Potency,AS120,inactive
same,Potency,CP238,inactive
same,Potency,CP265,inactive
same,Potency,FAB9,inactive
CC1=C(C(=O)O)N2C(=O)[C@@H](NC(=O)[C@@H](N)c3ccccc3)[C@@H]2SC1,"activity change, negative = inhibition",[1]; at 17.2 µM (top of the series),16.3% (inactive)
same,"activity change, negative = inhibition",[1]; at 38 µM (top of the series),11% (inactive)
same,"activity change, negative = inhibition",[3]; at 17.2 µM (top of the series),-9.84% (inactive)
same,"activity change, negative = inhibition",[3]; at 38 µM (top of the series),-0.753% (inactive)
same,"activity, negative = inhibition",[4]; at 17.2 µM (top of the series),10.2% (inactive)
same,"activity, negative = inhibition",[4]; at 38 µM (top of the series),30.7% (inactive)
same,Potency,[7],inactive
same,Potency,[8],inactive
same,Potency,[14],inactive
same,outcome,[15],inactive
same,outcome,[16],inactive
same,"activity change, negative = inhibition",[9],-1.09% (inactive)
same,max response,[9]; [18],0.948%
same,max response,[9]; [19],-0.484%
same,Potency,[11],inactive
CC(=O)[C@@H]1CC[C@@H]2[C@@H]3CCC4=CC(=O)CC[C@@]4(C)[C@H]3CC[C@]21C,"activity change, negative = inhibition",[1]; at 17.2 µM (top of the series),2.95% (inactive)
same,"activity change, negative = inhibition",[1]; at 38 µM (top of the series),10.7% (inactive)
same,Potency,[2],inactive
same,"activity change, negative = inhibition",[3]; at 17.2 µM (top of the series),-20.4% (inactive)
same,"activity change, negative = inhibition",[3]; at 38 µM (top of the series),-21.5% (inactive)
same,"activity, negative = inhibition",[4]; at 17.2 µM (top of the series),-0.332% (inactive)
same,"activity, negative = inhibition",[4]; at 38 µM (top of the series),9.04% (inactive)
same,Potency,[7],inactive
same,Potency,[8],inactive
same,"activity change, negative = inhibition",[9],-4.74% (inactive)
same,max response,[9]; [18],-9.33%
same,max response,[9]; [19],-17.9%

# Source: PubChem BioAssay (NCATS)
